Source: PubChem
Pf Dd2 growth – qHTS Primary assay for Inhibitors of Plasmodium falciparum Dd2 growth in vitro | 4.3% of 120,000 active | Potency, µM (titrated, usually from 28.9 µM), for the others: at the top dose activity, negative = inhibition, hits mostly inhibitors | AID 1347417, 2020 | P. falciparum Dd2 growth, SYBR Green, 72 h; active = well fitted inhibition curve with a large enough effect;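 also: plate controls were DMSO vehicle for no effect and reference drug for full effect; nearly all actives have a fitted effect of over 65% in size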
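Infected erythrocytes (Dd2, 0.3% parasitemia, 2.5% hematocrit final) are added to compound in RPMI-1640/Albumax II medium, grown 72 h at 37C in low oxygen, then lysed with saponin/Triton-X containing SYBR Green and read by fluorescence.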
Numbers without * were called inactive; i = inactive; [ ] = remark or other dose. Only a selection was taken, and hits are over-represented in it overall. Potency is read from the fitted curve at half-maximal effect.

SMILES	Pf Dd2 growth
COc1ccc(-c2ccnc(N[C@H]3CO[C@H]4[C@@H]3OC[C@@H]4NC(=O)CC3(CC(=O)O)CCCC3)n2)cc1	-4%
COc1ccc(NC(=O)c2oc3c(c2C)-c2nn(Cc4c(F)cccc4Cl)cc2CC3)c(OC)c1	i
c1ccc(CN2CCC[C@H]2c2nc(-c3ccnc(N4CCOCC4)c3)no2)nc1	7.1µM*
NC(=O)NCC(=O)N1CCCC(c2cc(N3CCOCC3)ncn2)C1 (centres undefined)	22%
Cc1nnc2n1CCC(NC(=O)CC1=CCCCC1)CC2 (centres undefined)	4%
COc1ccc(N2CCN(c3cc(C)nc4nc(-c5ccc(C)cc5)nn34)CC2)cc1	-10%
CN1CCC2(CC1)CN(C(=O)c1cnccn1)Cc1ccccc1O2	i
O=c1n(-c2ccc(F)cc2F)nc2n1CCN(Cc1cccc3ccccc13)C2	i
O=C(Cn1nc2n(c1=O)CCCC2)Nc1cccc(Br)c1	50%
CN1CC2(CCN(Cc3ccc(C#N)cc3)CC2)CC(c2ccccc2)C1=O (centres undefined)	i
O=C(Nc1cccc(F)c1)C1(CCO)CCN(c2ncccn2)C1 (centres undefined)	8%
O=C(c1ccc(Cl)cc1)N1CCC2(CC1)C(=O)NCN2Cc1ccccc1	4%
COc1ccc(CNC(=O)c2cc3sccc3n2Cc2ccc(F)cc2)cc1	-1%
COc1ccc(-c2ccc3c(c2)C(=O)N2CCN(C(=O)C4CCNCC4)C[C@@H]2C(=O)N3)c(OC)c1	-16%
Cc1ccc(C(=O)N2CCCC(c3nc(C(C)C)no3)CCNC(=O)CC2)s1 (centres undefined)	-16%
Cc1ccccc1C(=O)N1CCC2(CC1)NC(=O)N(c1ccccc1)N2	i
CCNC(=O)c1cccnc1OC1CCN(C(=O)c2cccc(C)c2)C1 (centres undefined)	-4%
CC(=O)N1CCc2c(sc3c2c(=O)n(Cc2ccccc2)c(=O)n3Cc2ccccc2F)C1	i
CC1(C)CN(Cc2cn(Cc3ccccc3)nc2-c2cc3ccccc3o2)CCO1	8.9µM*
Cc1cccc(C(=O)N2CCCC3(C2)NC(=O)N(Cc2ccccc2)C3=O)c1 (centres undefined)	-19%
O=C(NCCc1ccncc1)C1Cn2cccc2C(=O)N1Cc1ccccc1 (centres undefined)	i
CC(C)CN1C(=O)c2ccccc2C(C(=O)N2CCSCC2)C12CCCC2 (centres undefined)	-15%
CCOC(=O)N1CCN(Cc2nc3cc(NC(=O)CC(C)C)ccc3n2C(C)C)CC1	11µM*
CCc1ccc(N2CC(c3noc(-c4ccc(C)nc4)n3)CC2=O)cc1 (centres undefined)	i
COc1ccc2nc3n(c2c1)[C@@H](CNCc1ccccc1)COC3	7.1µM*
SMILES	Pf Dd2 growth
Cc1ccc(CN2C(=O)[C@@H]3C[C@@H](O)CN3C3(CN(CC4CC4)C3)C2=O)o1	-5%[44.1 µM]
c1cncc(Nc2cc3c(cn2)CN(Cc2ccc4[nH]ccc4c2)CCN3)c1	2.8µM*
COCc1cc(C)nc2sc3c(c12)NC(c1ccc(O)c(OC)c1)N(c1ccccc1)C3=O (centres undefined)	-9%
Cc1cc(C)nc(N2CC3CCC(C2)N3CC(F)(F)F)c1	i
COc1ccc(C)cc1NC(=O)N1CCC(OC2CCN(S(C)(=O)=O)CC2)CC1	14%
CC(C)(C)OC(=O)N1CCC(c2c(C(=O)NCc3cccs3)cnn2-c2ccc(F)cc2F)CC1	4µM*
CN1C[C@@H](NC(=O)c2ccc(F)cc2)C[C@H]1c1nc(-c2ccc(Cl)cc2)no1	i
CCCn1cc(CNC(=O)c2cn(CCN)nn2)cn1	-10%
O=C1COc2ccc(-c3ccncc3)nc2CN1Cc1ccccc1	i
CN(C)c1ccc(-c2noc(-c3nc(-c4ccccc4F)no3)n2)cc1	-9%
CN(C)C[C@@H]1CN(S(C)(=O)=O)C[C@H]1NC(=O)Cc1ccc(F)cc1	67%
c1cncc(Nc2cc3c(cn2)CN(Cc2cccs2)CCN3)c1	0%[44.1 µM]
COCCc1noc(CNC(=O)C2COc3ccccc3C2)n1 (centres undefined)	-7%
COc1ccc2c(CNCCc3cccs3)c(C(=O)O)n(Cc3ccc(F)cc3Cl)c2c1	i
O=C(Nc1ccc(-c2nnc3n2CCCC3)cc1)c1nccc2ccccc12	-8%
O=C1CC(c2ccccc2)N(Cc2ccncc2)CCCN(S(=O)(=O)c2cccc(F)c2)CCN1 (centres undefined)	0.5µM*
Cc1ccc(C)c(NC(=O)Cn2c(N3CCN(c4ccccc4)CC3)nc(C)cc2=O)c1	-42%
CC(=O)NC[C@H]1CCN(S(=O)(=O)c2ccc(C#N)cc2)C[C@H]1N(C)C	-3%
COc1ccc(C)cc1NC(=O)N(Cc1ccc(C)o1)C1CCN(C(C)=O)CC1	-17%
